This is an account of results in PubChem BioAssay (EPA / NIEHS).

Inconclusive results are not listed. Activity calls are given as the source filed them. The calls were made as follows, unless noted: active = hit-call score of the fitted dose curve at least 0.9, where 1 is the maximum; inconclusive = response in the unintended direction; inactive = score below 0.9.

Assay [1] in a line: ATG_TCF_b_cat_CIS: Attagene CIS-FACTORIAL HepG2 Assay for human T-Cell-Factor with beta-catenin (TCF/b-cat) (AID 2282965; active = hit-call score of the fitted dose curve at least 0.9, where 1 is the maximum; inactive = score below 0.9). Conditions: HepG2 TCF/beta-catenin cis-reporter transcription, actives raise or lower the signal. The gist of the method: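 Cells of the HepG2 line carry transiently transfected reporter units whose promoters respond to endogenous factors. Twenty-four hours post-dosing, reporter mRNA induction is measured by fluorescent RT-PCR and capillary electrophoresis, with DMSO as baseline.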

Assay [2] is described as follows: ATG_TAL_CIS: Attagene CIS-FACTORIAL HepG2 Assay for human TAL Basal Promoter (AID 2282966; active = hit-call score of the fitted dose curve at least 0.9, where 1 is the maximum; inactive = score below 0.9;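 also: background control endpoint measuring basal TAL promoter reporter mRNA not a specific factor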). Conditions: HepG2 Attagene cis-factorial TAL promoter reporter; actives raise or lower the signal. The gist of the method:
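Basal-promoter background-control endpoint from a multiplexed HepG2 reporter panel. Cells were exposed 24 h, then reporter mRNA was read by RT-PCR/CE fluorescence and fitted in both directions relative to DMSO.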

A short description of assay [3]: ATG_TGFb_CIS: Attagene CIS-FACTORIAL HepG2 Assay for human Transforming Growth Factor (TGF) (AID 2282967; active = hit-call score of the fitted dose curve at least 0.9, where 1 is the maximum; inactive = score below 0.9). The note with it: HepG2 Attagene CIS TGFb reporter, mRNA transcription; actives raise or lower the signal. In a few lines: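 Transcript-level reporter readout: HepG2 transfectants, 24 h exposure, RNA to cDNA, reporter-specific PCR, fluorescent primer extension, capillary sizing against ROX standards. Gain- or loss-of-signal relative to DMSO.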

Assay [4] in a line: ATG_VDRE_CIS: Attagene CIS-FACTORIAL HepG2 Assay for human Vitamin D Receptor Element (VDRE) (AID 2282968; active = hit-call score of the fitted dose curve at least 0.9, where 1 is the maximum; inactive = score below 0.9). The note with it: HepG2 VDRE cis-reporter transcription, actives raise or lower the signal. In a few lines:
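Compounds were applied for 24 h to HepG2 cells transfected with promoter-regulated reporter units. Total RNA was reverse-transcribed, and reporter amplicons were fluorescently labelled and sized by capillary electrophoresis.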

In assay [5] the target is Nuclear receptor subfamily 1 group I member 3 (Homo sapiens) (UniProt Q14994). Kind of assay: ATG_CAR_TRANS: Attagene TRANS-FACTORIAL HepG2 Assay for human Constitutive Androstane Receptor (CAR) (AID 2282969).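 Also: activators raise reporter mRNA above DMSO so AC50 marks induction.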 The note with it: HepG2 Attagene TRANS-FACTORIAL CAR reporter. In a few lines:
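Transiently transfected HepG2, multiplex TRANS reporters (CAR-Gal4 chimera driving GAL4-UAS reporter). 24 h dosing. Readout: reporter transcript by RT-PCR + capillary electrophoresis, fluorescence intensity; positive direction vs DMSO.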

Assay [6] concerns the target Estrogen receptor (Homo sapiens) (UniProt P03372). The assay is described as follows: ATG_ERa_TRANS: Attagene TRANS-FACTORIAL HepG2 Assay for human Estrogen Receptor alpha (ERa) (AID 2282970). The note with it: HepG2 Attagene TRANS ERa GAL4 reporter, mRNA. The gist of the method: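 Gal4-fusion ERa transactivation, measured as reporter transcript level in transiently transfected HepG2 cells. Exposure 24 h; RT-PCR plus capillary electrophoresis with fluorescence detection.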

Assay [7] deals with X-box-binding protein 1 (Homo sapiens) (UniProt P17861). Kind of assay: ATG_Xbp1_CIS: Attagene CIS-FACTORIAL HepG2 Assay for human X-box Binding Protein 1 (XBP1) (AID 2282972; active = hit-call score of the fitted dose curve at least 0.9, where 1 is the maximum; inactive = score below 0.9). Conditions: HepG2 XBP1 cis-element reporter, Attagene multiplex; actives raise or lower the signal. In a few lines:
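Changes in reporter transcript abundance, read by RT-PCR and capillary electrophoresis, reflect endogenous transcription factor activity. Transfected HepG2 cells received compound for 24 hours; DMSO defined baseline for bidirectional analysis.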

Assay [8] is described as follows: ATG_GAL4_TRANS: Attagene TRANS-FACTORIAL HepG2 Assay for GAL4 (Internal Marker) (AID 2282976). The note with it: HepG2 Attagene TRANS GAL4 internal marker reporter. In a few lines: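 Background-control readout: GAL4-UAS reporter transcript in transiently transfected HepG2 cells after 24 h compound exposure. Measured by RT-PCR, 6-FAM primer extension, HpaI digest and capillary electrophoresis; gain-of-signal fit versus DMSO.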

In assay [9] the target is Estrogen-related receptor gamma (Homo sapiens) (UniProt P62508). Kind of assay: ATG_ERRg_TRANS: Attagene TRANS-FACTORIAL HepG2 Assay for human Estrogen-Related Receptor gamma (ERRg) (AID 2282977).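 Also: hits increase reporter signal over DMSO so potencies reflect activators.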 Conditions: HepG2 Attagene TRANS reporter, ERRg transactivation. In a few lines: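 Exogenous NR-Gal4 chimera activity measured as reporter transcript induction after 24 h in transiently transfected HepG2 cells. RNA reverse-transcribed, PCR-amplified, 6-FAM-labelled and resolved by capillary electrophoresis; increase over DMSO baseline.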

The target in assay [10] is Oxysterols receptor LXR-alpha (Homo sapiens) (UniProt Q13133). Kind of assay: ATG_LXRa_TRANS: Attagene TRANS-FACTORIAL HepG2 Assay for human Liver X Receptor alpha (LXRa) (AID 2282980). The note with it: HepG2 Attagene TRANS reporter, LXRa transactivation. The gist of the method: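 HepG2 cells transiently transfected with GAL4-UAS reporter units for chimeric NR-Gal4 proteins, exposed to chemicals for 24 h. Reporter mRNA quantified by RT-PCR and capillary electrophoresis; gain of signal fitted relative to DMSO.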

Assay [11] deals with Nuclear receptor subfamily 4 group A member 2 (Homo sapiens) (UniProt P43354). The assay is described as follows: ATG_NURR1_TRANS: Attagene TRANS-FACTORIAL HepG2 Assay for human Nuclear Receptor Related Protein 1 (NURR1) (AID 2282985). The note with it: HepG2 Attagene TRANS reporter, mRNA readout. In a few lines: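 Endpoint: reporter mRNA increase relative to DMSO. HepG2 cells transfected with reporter units, treated 24 h; RNA processed by RT-PCR, labelling, HpaI digestion and capillary electrophoresis.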

For assay [12], the target named is Hepatocyte nuclear factor 4-alpha (Homo sapiens) (UniProt P41235). The assay is described as follows: ATG_HNF4a_TRANS: Attagene TRANS-FACTORIAL HepG2 Assay for human Hepatocyte Nuclear Factor 4 alpha (HNF4a) (AID 2282982). Conditions: HepG2 HNF4a transactivation reporter, mRNA readout. In a few lines: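 Endpoint reflects transcriptional activation of a GAL4-UAS reporter by an HNF4a-GAL4 chimera in transfected HepG2 cells, 24 h post-dosing. Fluorescence from RT-PCR products separated by capillary electrophoresis; DMSO baseline.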

A short description of assay [13]: ATG_M_06_TRANS: Attagene TRANS-FACTORIAL HepG2 Assay for M06 Transcription Factor (Internal Marker) (AID 2282983). Conditions: HepG2 Attagene TRANS M06 internal marker reporter. In a few lines:
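mRNA levels of a reporter transcript, quantified as FAM fluorescence on capillary electrophoresis, served as readout. HepG2 cells expressing exogenous GAL4-chimera reporter constructs were exposed for 24 h. Gain of signal over DMSO was evaluated.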

Assay [14] addresses Transcriptional activator Myb (Homo sapiens) (UniProt P10242). Kind of assay: ATG_Myb_CIS: Attagene CIS-FACTORIAL HepG2 Assay for human Myeloblastosis (Myb) Proto-Oncogene Transcription Factor (AID 2282986; active = hit-call score of the fitted dose curve at least 0.9, where 1 is the maximum; inactive = score below 0.9). The note with it: HepG2 Attagene CIS-FACTORIAL Myb reporter transcription; actives raise or lower the signal. In a few lines:
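Steps: transfect HepG2 with cis-regulated reporter units; dose with chemical for 24 h; isolate RNA, reverse-transcribe, PCR-amplify and FAM-label reporter sequences; digest with HpaI; resolve by capillary electrophoresis. Activity fitted in both directions relative to DMSO.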

Assay [15] has as its target Bile acid receptor (Homo sapiens) (UniProt Q96RI1). The assay is described as follows: ATG_FXR_TRANS: Attagene TRANS-FACTORIAL HepG2 Assay for Farnesoid X Receptor (FXR) (AID 2282979).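 Also: hits raise reporter mRNA above DMSO so AC50 marks FXR activation.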 Conditions: HepG2 Attagene TRANS FXR-GAL4 reporter transcription. In a few lines:
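HepG2 cells were transiently transfected with GAL4-UAS reporters driven by chimeric NR-Gal4 proteins and dosed for 24 h. Reporter mRNA was quantified by RT-PCR, fluorescent labelling, HpaI digestion and capillary electrophoresis, with gain of signal scored versus DMSO.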

Assay [16] concerns the target Oxysterols receptor LXR-beta (Homo sapiens) (UniProt P55055). The assay is described as follows: ATG_LXRb_TRANS: Attagene TRANS-FACTORIAL HepG2 Assay for human Liver X Receptor beta (LXRb) (AID 2282981). The note with it: HepG2 Attagene TRANS GAL4-LXRb reporter, mRNA. In a few lines:
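Multiplexed reporter assay, HepG2, 24 h dosing. Fluorescence of labelled RT-PCR products after capillary electrophoresis gives transcript level; positive fitting direction relative to DMSO.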

The nature of assay [17]: ATG_M_32_TRANS: Attagene TRANS-FACTORIAL HepG2 Assay for M32 Transcription Factor (Internal Marker) (AID 2282984). Conditions: HepG2 Attagene TRANS M32 internal marker reporter. In a few lines: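 Internal-marker readout from a multiplexed transcription reporter panel. HepG2 cells were transfected with GAL4-UAS reporter units, treated 24 hours, and reporter transcript levels determined by fluorescence after RT-PCR and capillary separation.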

In assay [18] the target is Steroid hormone receptor ERR1 (Homo sapiens) (UniProt P11474). Kind of assay: ATG_ERRa_TRANS: Attagene TRANS-FACTORIAL HepG2 Assay for human Estrogen-Related Receptor alpha (ERRa) (AID 2282971). Conditions: HepG2 Attagene TRANS reporter, ERRa transactivation. The gist of the method: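 HepG2 cells transiently transfected with GAL4-UAS reporter units and chimeric NR-Gal4 constructs; after 24 hour compound incubation, reporter mRNA quantified by RT-PCR, fluorescent labelling and capillary electrophoresis, gain of signal versus DMSO.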

The target in assay [19] is Glucocorticoid receptor (Homo sapiens) (UniProt P04150). Kind of assay: ATG_GR_TRANS: Attagene TRANS-FACTORIAL HepG2 Assay for human Glucocorticoid Receptor (GR) (AID 2282978).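 Also: activators score as hits since higher reporter transcript over DMSO is fitted.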 The note with it: HepG2 Attagene TRANS GR reporter, mRNA transcription. In a few lines: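 In this trans-factorial format, exogenous NR-GAL4 chimeric proteins in transfected HepG2 cells regulate GAL4-UAS reporter transcription. After 24 h treatment, reporter mRNA induction relative to DMSO is read by RT-PCR and capillary electrophoresis.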
Sequence of Glucocorticoid receptor (Homo sapiens) (P04150 whole entry, looked up, the tested form may be a part): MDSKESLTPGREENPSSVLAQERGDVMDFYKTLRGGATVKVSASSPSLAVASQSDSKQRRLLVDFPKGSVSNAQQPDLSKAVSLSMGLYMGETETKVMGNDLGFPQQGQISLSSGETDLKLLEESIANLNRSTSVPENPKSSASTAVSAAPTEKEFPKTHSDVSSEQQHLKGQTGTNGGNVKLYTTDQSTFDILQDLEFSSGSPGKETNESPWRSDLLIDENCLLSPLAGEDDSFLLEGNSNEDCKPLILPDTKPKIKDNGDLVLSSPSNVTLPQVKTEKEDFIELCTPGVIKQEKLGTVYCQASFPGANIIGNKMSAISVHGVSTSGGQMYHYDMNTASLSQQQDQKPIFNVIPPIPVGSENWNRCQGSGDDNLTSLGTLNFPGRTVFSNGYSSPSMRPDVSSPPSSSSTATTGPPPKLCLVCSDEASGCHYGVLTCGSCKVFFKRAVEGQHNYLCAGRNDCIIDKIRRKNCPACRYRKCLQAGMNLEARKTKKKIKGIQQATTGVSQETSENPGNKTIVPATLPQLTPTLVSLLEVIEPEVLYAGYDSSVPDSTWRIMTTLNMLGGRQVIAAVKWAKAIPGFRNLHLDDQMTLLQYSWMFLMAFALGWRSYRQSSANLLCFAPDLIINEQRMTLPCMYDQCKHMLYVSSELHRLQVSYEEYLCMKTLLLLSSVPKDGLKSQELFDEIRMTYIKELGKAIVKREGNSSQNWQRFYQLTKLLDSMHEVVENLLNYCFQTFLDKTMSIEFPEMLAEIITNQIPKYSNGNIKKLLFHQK

Sequence of Oxysterols receptor LXR-alpha (Homo sapiens) (Q13133 whole entry, looked up, the tested form may be a part): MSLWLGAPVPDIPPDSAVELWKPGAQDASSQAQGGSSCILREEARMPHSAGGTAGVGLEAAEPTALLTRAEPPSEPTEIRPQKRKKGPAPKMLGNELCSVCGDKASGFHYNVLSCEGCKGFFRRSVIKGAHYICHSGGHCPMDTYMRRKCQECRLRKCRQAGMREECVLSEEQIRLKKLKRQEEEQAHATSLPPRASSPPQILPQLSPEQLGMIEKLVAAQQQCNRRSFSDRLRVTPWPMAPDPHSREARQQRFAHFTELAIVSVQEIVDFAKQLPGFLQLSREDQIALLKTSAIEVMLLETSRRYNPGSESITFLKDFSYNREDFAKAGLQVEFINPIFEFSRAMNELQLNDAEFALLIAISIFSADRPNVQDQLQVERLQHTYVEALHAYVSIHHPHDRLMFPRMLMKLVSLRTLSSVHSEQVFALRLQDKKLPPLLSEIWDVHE
Sequence of Hepatocyte nuclear factor 4-alpha (Homo sapiens) (P41235 whole entry, looked up, the tested form may be a part): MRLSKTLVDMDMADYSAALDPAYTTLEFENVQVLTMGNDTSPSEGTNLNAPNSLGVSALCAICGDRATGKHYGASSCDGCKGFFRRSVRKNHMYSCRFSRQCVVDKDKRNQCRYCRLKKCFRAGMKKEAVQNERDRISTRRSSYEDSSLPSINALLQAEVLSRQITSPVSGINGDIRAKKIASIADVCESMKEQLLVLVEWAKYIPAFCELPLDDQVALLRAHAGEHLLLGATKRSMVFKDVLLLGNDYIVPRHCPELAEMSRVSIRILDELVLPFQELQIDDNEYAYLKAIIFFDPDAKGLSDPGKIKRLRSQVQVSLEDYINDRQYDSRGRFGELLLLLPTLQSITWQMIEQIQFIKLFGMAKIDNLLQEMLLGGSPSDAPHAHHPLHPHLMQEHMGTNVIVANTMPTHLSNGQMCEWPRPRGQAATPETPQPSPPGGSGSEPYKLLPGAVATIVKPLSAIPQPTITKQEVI
Sequence of Estrogen receptor (Homo sapiens) (P03372 whole entry, looked up, the tested form may be a part): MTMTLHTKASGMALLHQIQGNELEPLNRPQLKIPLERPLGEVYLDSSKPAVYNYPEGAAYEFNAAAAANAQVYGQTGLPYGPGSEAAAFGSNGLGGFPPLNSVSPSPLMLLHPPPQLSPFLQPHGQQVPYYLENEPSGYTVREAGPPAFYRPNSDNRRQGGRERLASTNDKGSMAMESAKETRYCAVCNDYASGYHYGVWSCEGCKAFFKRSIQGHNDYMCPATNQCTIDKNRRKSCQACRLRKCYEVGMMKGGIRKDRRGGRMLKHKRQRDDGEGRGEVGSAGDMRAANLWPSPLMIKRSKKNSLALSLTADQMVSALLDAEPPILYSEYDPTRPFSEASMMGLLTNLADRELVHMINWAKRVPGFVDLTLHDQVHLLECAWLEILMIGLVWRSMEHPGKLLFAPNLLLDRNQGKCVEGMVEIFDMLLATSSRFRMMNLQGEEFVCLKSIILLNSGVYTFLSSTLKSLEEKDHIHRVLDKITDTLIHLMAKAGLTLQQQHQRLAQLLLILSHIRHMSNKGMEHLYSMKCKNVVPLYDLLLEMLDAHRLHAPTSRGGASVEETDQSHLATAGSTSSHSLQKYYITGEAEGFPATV
Sequence of Nuclear receptor subfamily 1 group I member 3 (Homo sapiens) (Q14994 whole entry, looked up, the tested form may be a part): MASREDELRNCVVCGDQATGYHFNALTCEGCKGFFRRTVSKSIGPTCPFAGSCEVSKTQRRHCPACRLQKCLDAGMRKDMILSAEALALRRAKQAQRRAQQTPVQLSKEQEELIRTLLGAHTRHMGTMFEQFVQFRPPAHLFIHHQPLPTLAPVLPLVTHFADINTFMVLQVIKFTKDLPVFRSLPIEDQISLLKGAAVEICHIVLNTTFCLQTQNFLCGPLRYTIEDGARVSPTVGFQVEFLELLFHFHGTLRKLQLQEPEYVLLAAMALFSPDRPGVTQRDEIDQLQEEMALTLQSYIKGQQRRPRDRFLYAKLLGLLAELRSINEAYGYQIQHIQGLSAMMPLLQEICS
Sequence of Estrogen-related receptor gamma (Homo sapiens) (P62508 whole entry, looked up, the tested form may be a part): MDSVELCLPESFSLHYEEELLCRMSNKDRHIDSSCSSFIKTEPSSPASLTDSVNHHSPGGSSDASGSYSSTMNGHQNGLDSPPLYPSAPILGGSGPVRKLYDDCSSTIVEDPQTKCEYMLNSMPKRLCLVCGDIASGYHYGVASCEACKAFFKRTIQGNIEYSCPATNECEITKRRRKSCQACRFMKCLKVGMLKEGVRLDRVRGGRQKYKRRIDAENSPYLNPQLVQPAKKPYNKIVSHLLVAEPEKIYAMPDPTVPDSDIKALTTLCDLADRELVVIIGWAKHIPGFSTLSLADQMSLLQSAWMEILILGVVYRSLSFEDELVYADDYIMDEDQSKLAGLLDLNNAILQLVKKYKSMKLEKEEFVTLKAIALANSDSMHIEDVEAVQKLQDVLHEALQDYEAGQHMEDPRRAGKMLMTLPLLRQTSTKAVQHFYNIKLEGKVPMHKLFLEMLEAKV
Sequence of Oxysterols receptor LXR-beta (Homo sapiens) (P55055 whole entry, looked up, the tested form may be a part): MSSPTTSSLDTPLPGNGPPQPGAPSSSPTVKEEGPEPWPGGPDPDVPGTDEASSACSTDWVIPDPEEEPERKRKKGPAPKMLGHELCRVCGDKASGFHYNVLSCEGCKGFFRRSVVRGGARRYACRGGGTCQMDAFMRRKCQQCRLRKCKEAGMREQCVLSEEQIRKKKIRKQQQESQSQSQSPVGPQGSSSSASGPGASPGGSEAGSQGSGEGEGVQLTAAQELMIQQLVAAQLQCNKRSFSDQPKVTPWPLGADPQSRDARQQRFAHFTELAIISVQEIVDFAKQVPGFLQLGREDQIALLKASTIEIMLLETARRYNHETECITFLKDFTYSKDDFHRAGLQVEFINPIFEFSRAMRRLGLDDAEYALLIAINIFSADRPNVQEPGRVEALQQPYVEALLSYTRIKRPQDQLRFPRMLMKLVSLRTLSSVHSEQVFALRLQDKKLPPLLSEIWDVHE
Sequence of Nuclear receptor subfamily 4 group A member 2 (Homo sapiens) (P43354 whole entry, looked up): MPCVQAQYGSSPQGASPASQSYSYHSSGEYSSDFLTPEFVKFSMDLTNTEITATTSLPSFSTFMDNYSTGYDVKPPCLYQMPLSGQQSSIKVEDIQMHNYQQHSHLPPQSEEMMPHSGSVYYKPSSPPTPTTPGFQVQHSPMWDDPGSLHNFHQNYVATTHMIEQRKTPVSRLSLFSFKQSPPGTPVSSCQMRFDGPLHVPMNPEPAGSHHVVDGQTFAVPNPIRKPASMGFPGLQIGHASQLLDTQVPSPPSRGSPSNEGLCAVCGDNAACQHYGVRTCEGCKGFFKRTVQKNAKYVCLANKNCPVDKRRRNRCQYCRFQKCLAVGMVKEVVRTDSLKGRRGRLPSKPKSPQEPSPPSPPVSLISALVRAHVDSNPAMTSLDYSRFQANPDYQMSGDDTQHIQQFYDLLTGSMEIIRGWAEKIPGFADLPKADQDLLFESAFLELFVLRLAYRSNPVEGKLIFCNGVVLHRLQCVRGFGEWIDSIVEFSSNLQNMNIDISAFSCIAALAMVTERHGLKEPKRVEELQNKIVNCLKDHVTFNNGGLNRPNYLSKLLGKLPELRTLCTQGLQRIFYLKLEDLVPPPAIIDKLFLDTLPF
Sequence of Transcriptional activator Myb (Homo sapiens) (P10242 whole entry, looked up): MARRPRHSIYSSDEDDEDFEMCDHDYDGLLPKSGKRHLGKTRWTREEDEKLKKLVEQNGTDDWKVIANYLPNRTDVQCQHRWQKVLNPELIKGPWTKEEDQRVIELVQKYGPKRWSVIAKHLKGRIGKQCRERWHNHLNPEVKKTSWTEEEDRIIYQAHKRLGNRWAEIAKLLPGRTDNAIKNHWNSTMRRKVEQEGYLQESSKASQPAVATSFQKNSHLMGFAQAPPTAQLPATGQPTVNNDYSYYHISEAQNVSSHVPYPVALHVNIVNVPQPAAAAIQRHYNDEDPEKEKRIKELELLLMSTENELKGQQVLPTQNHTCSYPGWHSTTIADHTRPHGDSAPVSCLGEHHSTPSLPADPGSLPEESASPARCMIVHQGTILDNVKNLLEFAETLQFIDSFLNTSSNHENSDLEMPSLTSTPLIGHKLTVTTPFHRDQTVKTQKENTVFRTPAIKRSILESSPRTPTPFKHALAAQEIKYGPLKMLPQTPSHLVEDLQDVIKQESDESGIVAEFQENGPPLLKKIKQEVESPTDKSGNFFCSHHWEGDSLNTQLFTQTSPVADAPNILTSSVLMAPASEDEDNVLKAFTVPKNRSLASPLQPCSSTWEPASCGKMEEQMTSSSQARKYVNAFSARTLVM

The AC50 is the concentration at which the activity in the assay is half-maximal. In the case of `FC(F)(I)C(F)(F)C(F)(F)C(F)(F)I`, the result in assay [1], in [2], in [3], in assay [4], in assay [5] and in [7] was inactive. The result in [8], in [9], in assay [10] and in assay [11] was inactive. Moreover, the AC50 in assay [6] was 0.299 µM (active).

Take `CCCCCCOC(=O)c1ccccc1`: the result in assay [1], in assay [2], in assay [3], in assay [4], in [5] and in assay [6] was inactive. The molecule was classed as inactive in assay [7], in [12], in assay [13] and in assay [14].

Take `CCN(CC)c1ccc2c(C)cc(=O)oc2c1`: the molecule was called inactive in [1], in assay [2], in [3], in [5], in [7] and in assay [15]. The call in assay [16], in [17] and in assay [11] was inactive. The AC50 in assay [4] was 9.28 µM (active); in assay [6], 25.4 µM (active); in assay [10], 26.2 µM (active).

On to `OCC(F)(F)C(F)(F)C(F)(F)C(F)F`, for which the outcome in assay [1], in [2], in assay [3], in assay [4], in assay [6] and in [18] was inactive. For the same molecule, the result in assay [7], in assay [8], in [15], in assay [10], in [16] and in assay [12] was inactive. For the same molecule, the call in [13] and in [17] was inactive.

With `CCCCC(CC)COP(=O)(O)OCC(CC)CCCC` (stereo not given), the AC50 is 42.7 µM (active) in assay [1] and 27.6 µM (active) in [4]. The call in assay [2], in [3], in assay [5], in [6], in assay [7] and in assay [9] was inactive. The molecule was classed as inactive in assay [19], in assay [15] and in assay [14].

Regarding `CCCCCCS`, the AC50 in assay [1] was 68.8 µM (active). For the same molecule, the call in [2], in assay [3], in assay [4], in [5], in assay [6] and in assay [7] was inactive. For the same molecule, the molecule was called inactive in assay [8], in assay [19], in assay [15], in assay [12], in assay [13] and in assay [11]. Also, in [14], the molecule was classed as inactive.

For `Nc1ccc(S(=O)(=O)Nc2nccs2)cc1`, the molecule was called inactive in [1], in [2], in assay [3], in [4], in assay [6] and in [18]. Further, the molecule was called inactive in assay [7], in assay [8], in assay [9], in assay [10], in assay [16] and in [12]. The molecule was called inactive in assay [13] and in [11].

In the case of `FC(F)(Br)C(F)(F)C(F)(F)C(F)(F)C(F)(F)C(F)(F)Br`, the result in [1], in [2], in assay [3], in [4], in assay [5] and in assay [7] was inactive. Further, the outcome in [8], in assay [19], in assay [15], in assay [10], in assay [16] and in assay [13] was inactive. Further, the call in [17], in assay [11] and in assay [14] was inactive. For the same molecule, the AC50 in assay [6] was 7.26 µM (active).

Consider `CC(C)OC(=O)c1ccccc1C(=O)OC(C)C`, for which the outcome in [1], in [2], in assay [3], in assay [5], in assay [7] and in assay [8] was inactive. The outcome in assay [19], in [15], in [13], in assay [11] and in [14] was inactive. In addition, the AC50 is 14.2 µM (active) in assay [4] and 11.2 µM (active) in assay [6].
